From the supplement of paper PMC12669032
A number with no mark means an inactive call.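 How the source made its calls: active = AUC reduced over 20% with Padj below 0.05 in at least 2 of 3 replicates; inactive = otherwise.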

Each molecule was assayed on Bifidobacterium longum subsp. longum (assay: growth AUC relative to DMSO control (median of replicates) (fraction); higher = more growth (less inhibition), active = hit call of the paper). Conditions: 20 µM; 24 h.
Procedure, shortened: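 OD600 was recorded every hour for 24 h in anaerobic monocultures of gut bacteria kept at 37 °C in mGAM, seeded at OD600 0.05 and given 20 µM compound in 1% DMSO. The area under each growth curve was scaled to the plate median of solvent-only wells, or to row and column medians for the industrial chemical plate. Before this step, the minimum OD was set to 0. Reported values are medians of three biological replicates run on separate days.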

Row | Compound | growth AUC
1 | Clc1ccc(Cl)cc1 | 1.07
2 | C#CC(C)(C)NC(=O)c1cc(Cl)cc(Cl)c1 | 0.987
3 | CC1CCCCC1NC(=O)Nc1ccccc1 (mixture of isomers) | 0.898
4 | Cc1ccc(N=CN(C)C=Nc2ccc(C)cc2C)c(C)c1 | 1.03
5 | CC(C)N1C(=O)c2ccccc2NS1(=O)=O | 1.06
6 | CC1(C)CC/C(=C\c2ccc(Cl)cc2)C1(O)Cn1cncn1 (centres undefined) | 1.08
7 | CCCN(CCCl)c1c([N+](=O)[O-])cc(C(F)(F)F)cc1[N+](=O)[O-] | 1.07
8 | COC(=O)Nc1nc2ccccc2[nH]1 | 1.01
9 | Cc1cc(C(F)(C(F)(F)F)C(F)(F)F)ccc1NC(=O)c1cccc(I)c1C(=O)NC(C)(C)CS(C)(=O)=O | 1.06
10 | CC(C)OC(=O)Nc1cccc(Cl)c1 | 0.981
11 | c1coc(-c2nc3ccccc3[nH]2)c1 | 1.04
12 | COC(=O)c1ccccc1S(=O)(=O)NC(=O)Nc1nc(C)nc(OC)n1 | 1
13 | Nc1cc(Cl)ccc1Cl | 0.992
14 | CCSCc1ccccc1OC(=O)NC | 0.967
15 | COP(=S)(OC)Oc1ccc([N+](=O)[O-])c(C)c1 | 1.04
16 | CCOC(=O)/C=C(C)/C=C/C[C@@H](C)CCCC(C)C | 0.949
17 | COc1nn(CSP(=S)(OC)OC)c(=O)s1 | 1.02
18 | CCCCOCN(C(=O)CCl)c1c(CC)cccc1CC | 0.996
19 | COc1ccc(C(c2ccc(OC)cc2)C(Cl)(Cl)Cl)cc1 | 0.926
20 | CNC(=O)/C(=N/OC)c1ccccc1Oc1ccccc1 | 0.942

Row | Compound | growth AUC
21 | O=C(O)c1ccc(=O)[nH]c1 | 1
22 | c1ccc2c(c1)ccc1c3ccccc3sc21 | 1.25
23 | CC1(C)C(/C=C(\Cl)C(F)(F)F)C1C(=O)OC(C#N)c1cccc(Oc2ccccc2)c1 (centres undefined) | 1.12
24 | CNC(=O)Oc1cc(C)cc(C(C)C)c1 | 1.19
25 | CCOP(=S)(OCC)Oc1cc(Cl)c(SC)cc1Cl | 0.981
26 | O=[N+]([O-])C(Br)(CO)CO | 0.991
27 | Cc1c(F)c(F)c(COC(=O)[C@@H]2[C@H](/C=C(\Cl)C(F)(F)F)C2(C)C)c(F)c1F (mixture of isomers) | 0.997
28 | COP(=S)(OC)Oc1ccc(S(C)=O)c(C)c1 (centres undefined) | 1.02
29 | CCNc1nc(NCC)nc(SC)n1 | 1.08
30 | CC(C)N(C(=O)SCC(Cl)=C(Cl)Cl)C(C)C | 1.01
31 | CCOP(=S)(OCC)Oc1ccc([N+](=O)[O-])cc1 | 1.03
32 | CC(C)[C@@H](Nc1ccc(C(F)(F)F)cc1Cl)C(=O)OC(C#N)c1cccc(Oc2ccccc2)c1 (some centres undefined) | 1.02
33 | Fc1ccc(C2(Cn3cncn3)OC2c2ccccc2Cl)cc1 (centres undefined) | 0.935
34 | CCCC1COC(Cn2cncn2)(c2ccc(Cl)cc2Cl)O1 (centres undefined) | 0.97
35 | CCOC(=O)C(O)(c1ccc(Cl)cc1)c1ccc(Cl)cc1 | 0.997
36 | CC#Cc1cc(C)nc(Nc2ccccc2)n1 | 0.978
37 | CC(C)N(Cc1ccccc1)C(=O)C(C)(C)C | 1.04
38 | O=c1oc2ccccc2c(O)c1C1CC(c2ccc(-c3ccc(Br)cc3)cc2)Cc2ccccc21 (centres undefined) | 0.647 (active)
39 | C[N+](C)(C)CCCl.[Cl-] | 0.997
